Where “and” joins values, the source holds several entries; their conditions need not be identical. Equal entries are not always repeated. Results filed as inconclusive are left out. A call without a number means that no potency is given here. A number with no mark means an inactive call. Calls of active or inactive are those of the source. The call rests on the fitted dose curve; in most records, active means well fitted cell-killing curve with a large enough effect in the repeat runs; inconclusive means weak or mixed curves, or effect the other way; inactive means flat fitted curve, though single readings scatter.
Columns and labels:
[1] = cAMP Responsive Elements (CRE) small molecule antagonists, cell-based qHTS assay: qHTS cell viability counter screen (AID 2060913); further: nearly all actives have a fitted effect of over 40% in size
Method in brief: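 Cytotoxicity counter screen multiplexed with the CRE-bla antagonist read: HEK293T cells in DMEM with dialyzed FBS and 25 mM HEPES were treated 3 hrs under 0.25 uM final NKH477, then viability measured by CellTiter-Glo luminescence.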

[2] = cAMP Responsive Elements (CRE) small molecule agonists, cell-based qHTS assay: qHTS cell viability counter screen (AID 2060914); further: nearly all actives have a fitted effect of over 50% in size
Method in brief: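 Cytotoxicity was measured as ATP luminescence (CellTiter-Glo, 30 min at room temperature) in the same wells as the CRE-bla FRET read-out. HEK293T CRE-bla cells had 3 h compound exposure at 37C/5% CO2.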
Potency means the concentration at half of the fitted maximal effect.

Compound | Potency [1] | Potency [2] | viability change, negative = cytotoxic [1] | activity change, negative = cytotoxicity [2]
O=C(CC(=O)c1ccccc1)c1ccccc1 | inactive | inactive | – | –
OCc1ccccc1O | inactive | inactive | – | –
CCCC(=O)OCCc1ccccc1 | inactive | inactive | – | –
O=C(O)CCC(=O)OC[C@@H](NC(=O)C(Cl)Cl)[C@H](O)c1ccc([N+](=O)[O-])cc1 | inactive | inactive | – | –
O=C(O)c1cn(C2CC2)c2cc(N3CCNCC3)c(F)cc2c1=O | inactive | inactive | – | –
O=C(O)Cc1ccc(OCCNC[C@H](O)c2ccccc2)cc1 | inactive | inactive | – | –
Cc1cc(Br)ccc1NC(=O)CCl | inactive | inactive | – | –
CCC(=O)OCc1ccccc1 | inactive | inactive | – | –
O=S(=O)(O)c1ccc(O)c2ncccc12 | inactive | inactive | – | –
CC1(N)CCC(C(C)(C)N)CC1 (stereo not given) | inactive | inactive | – | –
Oc1ccc(O)c2c(O)cccc12 | inactive | inactive | – | –
N#Cc1c(F)cccc1F | inactive | inactive | – | –
NC1CCCCC1N (stereo not given) | inactive | inactive | – | –
Cc1nc(C)nc(N2C[C@@H](C)N(c3ccnc([C@@H](C)O)n3)[C@@H](C)C2)n1 | inactive | inactive | – | –
CC(=O)CCc1ccc(O)cc1 | inactive | inactive | – | –
CCCCCCCCCCCCCCCCCC(=O)OCC(CC)CCCC (stereo not given) | inactive | inactive | – | –
CC(C)(O)c1ccccc1 | inactive | inactive | – | –
COc1cc(C=C2CCC/C(=C\c3ccc(O)c(OC)c3)C2=O)ccc1O | inactive | inactive | – | –
Cc1ccc(OC(=O)CC(C)C)cc1 | inactive | inactive | – | –
C#CCN[C@@H]1CCc2ccccc21 | inactive | inactive | – | –
c1ccc2[nH]cnc2c1 | inactive | inactive | – | –
O=C1C(=O)c2ccccc2C(O)=C1C1CCC(c2ccc(Cl)cc2)CC1 (stereo not given) | inactive | inactive | – | –
COC(=O)c1ccc(C)cc1C1=NC(C)(C(C)C)C(=O)N1 (stereo not given) | inactive | inactive | – | –
CCCc1nc(C)c2c(=O)[nH]c(-c3cc(S(=O)(=O)N4CCN(CC)CC4)ccc3OCC)nn12 | inactive | inactive | – | –

Compound | Potency [1] | Potency [2] | viability change, negative = cytotoxic [1] | activity change, negative = cytotoxicity [2]
CC(=O)/C(C)=C/C1C(C)=CCCC1(C)C (stereo not given) | inactive | inactive | – | –
CC(C)Cc1ccc(C(C)C(=O)OCc2ccccn2)cc1 (stereo not given) | inactive | inactive | – | –
Nc1nc(N)nc(-c2ccccc2)n1 | inactive | inactive | – | –
CCOc1ccc2ccccc2c1C(=O)N[C@@H]1C(=O)N2[C@@H]1SC(C)(C)[C@@H]2C(=O)O | inactive | inactive | – | –
CCC1(CO)COCOC1 | inactive | inactive | – | –
CCCCCCCCCC(=O)OCC | inactive | inactive | – | –
CCCCCCCCCCC1CO1 (stereo not given) | inactive | inactive | – | –
C[C@@H](O)[C@H]1C(=O)N2C(C(=O)O)=C(S[C@@H]3CN[C@H](CNS(N)(=O)=O)C3)[C@H](C)[C@H]12 | inactive | inactive | – | –
COc1ccc(C(=O)CC(=O)c2ccc(C(C)(C)C)cc2)cc1 | inactive | inactive | – | –
COc1ncnc(NS(=O)(=O)c2ccc(N)cc2)c1OC | inactive | inactive | – | –
CN(C)CC/C=C1\c2ccccc2COc2ccccc21 | inactive | inactive | – | –
Fc1ccccc1 | inactive | inactive | – | –
CCCc1nn(C)c2c(=O)[nH]c(-c3cc(S(=O)(=O)N4CCN(C)CC4)ccc3OCC)nc12 | inactive | inactive | – | –
CC(C(=O)O)c1ccc(/C=C2\CCCCC2=O)cc1 (stereo not given) | inactive | inactive | – | –
CN1CCN(c2cc3c(cc2F)c(=O)c(C(=O)O)cn3-c2ccc(F)cc2)CC1 | inactive | inactive | – | –
CC/C=C\CCOC(C)OCC (stereo not given) | inactive | inactive | – | –
COCCO | inactive | inactive | – | –
CCc1nc(N)nc(N)c1-c1ccc(Cl)cc1 | inactive | inactive | – | –
COc1cc2nc(Cl)nc(N)c2cc1OC | inactive | inactive | – | –
CC(C)(C)C1=CC(=O)C(C(C)(C)C)=CC1=O | inactive | inactive | – | –
CCCCCCCC/C=C\CCCCCCCC(=O)OC[C@@H](O)[C@H]1OC[C@H](O)[C@H]1O | inactive | inactive | – | –
OC[C@H](Cc1cccc(O)c1)[C@H](CO)Cc1cccc(O)c1 | inactive | inactive | – | –
CCOc1ccc2c(c1)C(C)=CC(C)(C)N2 | inactive | inactive | – | –
O=C(O)COc1nn(Cc2ccccc2)c2ccccc12 | inactive | inactive | – | –

Compound | Potency [1] | Potency [2] | viability change, negative = cytotoxic [1] | activity change, negative = cytotoxicity [2]
C[Si](C)(C)O[Si](C)(C)O[Si](C)(C)C | inactive | inactive | – | –
O=C(O)c1ccccc1S | inactive | inactive | – | –
Cc1ccccc1N=C(N)Nc1ccccc1C | inactive | inactive | – | –
CC(=O)OC[C@H]1O[C@@H](n2ncc(=O)[nH]c2=O)[C@H](OC(C)=O)[C@@H]1OC(C)=O | inactive | inactive | – | –
O=Cc1ccccc1O | inactive | inactive | – | –
CC(C)COC(=O)COc1cc(Cl)c(Cl)cc1Cl | inactive | inactive | – | –
NC(=O)c1cccnc1 | inactive | inactive | – | –
CCN(CC)CC(=O)OCC(=O)[C@@]1(O)CC[C@H]2[C@@H]3CCC4=CC(=O)CC[C@]4(C)[C@H]3[C@@H](O)C[C@@]21C | inactive | inactive | – | –
C=CCOCC(O)CO (stereo not given) | inactive | inactive | – | –
Cc1ccc(/C(=C\CN2CCCC2)c2ccccn2)cc1 | inactive | inactive | – | –
O=C(Nc1ccccc1SSc1ccccc1NC(=O)c1ccccc1)c1ccccc1 | inactive | inactive | – | –
Cc1ccc(C(=O)c2ccc(CC(=O)O)n2C)cc1 | inactive | inactive | – | –
O=C(Nc1ccc(C(=O)O)c(O)c1)c1ccccc1 | inactive | inactive | – | –
OC1CCCCC1c1ccccc1 (stereo not given) | inactive | inactive | – | –
[O]=[Zr] | inactive | inactive | – | –
NC(=O)NC(N)=O | inactive | inactive | – | –
C/C=C(\C)C#N | inactive | inactive | – | –
CC(CO)CO | inactive | inactive | – | –
C=CC(=O)NCOCC(C)C | inactive | inactive | – | –
COc1ccc2c(c1)c1c3n2CCN(C)C3=NCC1 | inactive | inactive | – | –
C/C=C/C(=O)CC | – | – | 6.92% [at 18.9 µM] | 7.79% [at 18.9 µM]
CCCCCC(=O)O | inactive | inactive | – | –
Nc1nc(-c2ccccc2)c(Br)c(=O)[nH]1 | inactive | inactive | – | –
C=C(C)C(=O)OCCOC(=O)C(=C)C | inactive | inactive | – | –

Compound | Potency [1] | Potency [2] | viability change, negative = cytotoxic [1] | activity change, negative = cytotoxicity [2]
Oc1ccccc1F | inactive | inactive | – | –
CCCCSCCCC | inactive | inactive | – | –
OCC(F)(F)F | inactive | inactive | – | –
CN(C)c1cccc(O)c1 | inactive | inactive | – | –
CC(C)(C)c1n[nH]c(=S)n(N)c1=O | inactive | inactive | – | –
CCCCC(CC)COP(=O)(O)OCC(CC)CCCC (stereo not given) | inactive | inactive | – | –
CC(C)(C)C1(CCc2ccc(Cl)cc2)CO1 (stereo not given) | inactive | inactive | – | –
O=C(Cn1ccnc1[N+](=O)[O-])NCCO | inactive | inactive | – | –
COC(=O)/C=C/c1ccccc1 | inactive | inactive | – | –
CCCCC(CC)(CO)CO | inactive | inactive | – | –
O=C1OC2(c3cc(Br)c(O)c(Br)c3Oc3c2cc(Br)c(O)c3Br)c2c(Cl)c(Cl)c(Cl)c(Cl)c21 | inactive | inactive | – | –
O=C(O)CN(CCN(CC(=O)O)CC(=O)O)CCN(CC(=O)O)CC(=O)O | – | – | 8.32% [at 18.9 µM] | 3.54% [at 18.9 µM]
O=C1CCCCCCCCCCC(=O)OCCO1 | inactive | inactive | – | –
COc1c2ccoc2cc2oc(=O)ccc12 | inactive | inactive | – | –
CCCCCCCCOC(=O)CCCCCCCCC(=O)OCCCCCCCC | inactive | inactive | – | –
FC(F)OC(Cl)C(F)(F)F (stereo not given) | inactive | inactive | – | –
CCCC(=O)O[C@]1(C(=O)CC)CC[C@H]2[C@@H]3CCC4=CC(=O)CC[C@]4(C)[C@H]3[C@@H](O)C[C@@]21C | inactive | inactive | – | –
O=Cc1cccc(Br)c1 | inactive | inactive | – | –
c1ccc2cnccc2c1 | inactive | inactive | – | –
CC/C(=C(/c1ccc(O)cc1)c1ccc(OCCN(C)C)cc1)c1ccccc1 | 37.6 µM (active) | inactive | – | –
CCCCCCCC(=O)OCC(COC(=O)CCCCCCC)OC(=O)CCCCCCC | inactive | inactive | – | –
Cc1ccc(C(=O)c2cc(O)c(O)c([N+](=O)[O-])c2)cc1 | inactive | inactive | – | –
CC(C)=CCl | inactive | inactive | – | –
NC(=O)c1ccc(N)cc1 | inactive | inactive | – | –

Compound | Potency [1] | Potency [2] | viability change, negative = cytotoxic [1] | activity change, negative = cytotoxicity [2]
CCC1COC(=O)O1 (stereo not given) | inactive | inactive | – | –
C=Cc1ccccn1 | inactive | inactive | – | –
Cc1cc(=O)[nH]c(C(C)C)n1 | inactive | inactive | – | –
CC(C)c1ccc(C=O)cc1 | inactive | inactive | – | –
N=C(N)c1ccc(OCCCCCOc2ccc(C(=N)N)cc2)cc1 | inactive | inactive | – | –
C=CCN1CCc2nc(N)sc2CC1 | inactive | inactive | – | –
O=C(NCCCN1CCOCC1)c1ccc(Cl)cc1 | inactive | inactive | – | –
NC(CO)C(=O)NNCc1ccc(O)c(O)c1O (stereo not given) | inactive | inactive | – | –
CCNc1cccc(C)c1 | inactive | inactive | – | –
CCCCCCCCCCCCCCCC[N+](C)(C)CC | 57.1 µM (active) and 26.6 µM (active) | 54.6 µM (active) and 26.6 µM (active) | – | –
CC(N=C(NC#N)Nc1ccncc1)C(C)(C)C (stereo not given) | inactive | inactive | – | –
CN(C)CCCN | inactive | inactive | – | –
CC(C)Nc1ccccc1 | inactive | inactive | – | –
CCCCCCC=O | inactive | inactive | – | –
CC(C)COC(=O)COc1ccc(Cl)cc1Cl | inactive | inactive | – | –
Cc1cc(CCCOc2c(C)cc(-c3noc(C(F)(F)F)n3)cc2C)on1 | inactive | inactive | – | –
O=C(O)c1ccc(Cl)cc1Cl | inactive | inactive | – | –
O=C1CC2(CCCC2)CC(=O)N1CCNCC1COc2ccccc2O1 (stereo not given) | inactive | inactive | – | –
N#CSCC(=O)O | inactive | inactive | – | –
CC(C)(c1cc(Br)c(OCC(Br)CBr)c(Br)c1)c1cc(Br)c(OCC(Br)CBr)c(Br)c1 (stereo not given) | inactive | inactive | – | –
CC(=O)OCCC1CCCCC1 | inactive | inactive | – | –
COc1cc(C)ccc1O | inactive | inactive | – | –
CC1CCCO1 (stereo not given) | inactive | inactive | – | –
NC(=O)NC(=O)Cc1ccccc1 | inactive | inactive | – | –

From PubChem BioAssay (Tox21)
